Pf apPOL inh – Pf-apPOL DNA polymerase inhibition; Recombinant Pf-apPOL, molecular beacon fluorescence, 1.5 h; inhibition, % at 10 µM; 210,000 tested, 0.25% active
mHTT-CaM PPI inh – inhibitors of human mutant huntingtin-calmodulin interaction | P42858 | AlphaScreen His-mHTT/GST-CaM binding, luminescence | inhibition, % at 15 µM | 190,000 tested, 3.6% active
Of the large screens only hits and unclear results are named; the others gave an inactive call. Most compounds without a hit are left out; they make up all but 3.6% or so of the library. No stated cut-off is given here; in the data, active means inhibition above about 50%; inactive means the rest.

O=C1CCCC2=C1C(c1ccccc1)C1C(=O)c3ccccc3C1=N2 (stereo unspecified)	none
O=C1NC(c2ccccn2)Nc2sc3c(c21)CCC3 (stereo unspecified)	mHTT-CaM PPI inh 69
CCC(CC)C(=O)N1CC(c2nc(-c3ccccc3)no2)C2(CCOCC2)C1 (stereo unspecified)	none
Cc1nc2cc(N3CC(C(=O)N4CCN(c5ccccc5F)CC4)CC3=O)ccc2o1 (stereo unspecified)	none
CN1CCN(C(=O)c2csc(COc3cccc(F)c3)n2)CC1	none
Oc1cccc2ccc(/C=C/c3ccccc3Cl)nc12	mHTT-CaM PPI inh 52.0
O=C(COc1ccc(Cl)cc1)Nc1nnc2ccccn12	none
O=C(Nc1ccccc1)OC1CCCC(NC(=O)c2ccc3c(c2)OCO3)C1 (stereo unspecified)	none
COc1ccccc1CN1CCc2nc(N3CCN(c4ccccc4)CC3)ncc2C1	none
COc1ccc(-c2coc3c4c(ccc3c2=O)OCN(C2CCCCC2)C4)cc1	none
Cc1cccc(Nc2nc(N3CCC(C(N)=O)CC3)nc3c2cnn3-c2ccc(F)cc2)c1	none
COc1cc(OC)cc(C2=NC3(CCCC3)N(C(=O)c3cc(OC)c(OC)c(OC)c3)C2=S)c1	mHTT-CaM PPI inh 51.7
Cc1ccc2oc(C(=O)N3CCN(c4cccc(C(F)(F)F)c4)CC3)cc2n1	mHTT-CaM PPI inh 72
Cc1c(C)n2c(SCC(=O)N3CCc4ccccc43)nnc2[nH]c1=O	none
COc1ccccc1C(=O)Nc1ccc(N2CCCC2)cc1	mHTT-CaM PPI inh 61
O=C1OC(/C=C/c2ccc([N+](=O)[O-])cc2)=NC/1=C\c1c(F)cccc1Cl	none
COc1ccccc1NC(=O)C(=O)NC1CCCC1	none
O=C(Nc1cccc(F)c1)N1CCC2(CC1)Nc1cccnc1NC2=NCc1ccccc1	mHTT-CaM PPI inh 98.7
O=[N+]([O-])c1ccc(Sc2nc3ccccc3o2)c([N+](=O)[O-])c1	none
COc1ccc(-c2nnc3n2CCN(Cc2cn(C)nc2C)C3)cc1	none
Clc1ccc(OCCCN2CCOCC2)cc1	none
O=C(c1cnccn1)N1CCN(c2cc(-n3cccn3)ncn2)CC1	none
O=C(Cc1cccs1)N1CCCC(c2ccnc(Nc3cccc(F)c3)n2)C1 (stereo unspecified)	mHTT-CaM PPI inh 75
O=C(Nc1c2c(nn1-c1ccc(Oc3ccccc3)cc1)CSC2)C1CC1	mHTT-CaM PPI inh 56
COc1cccc(Nc2ccc3noc4c3c2C(=O)c2ccccc2-4)c1	mHTT-CaM PPI inh 58.0
CCCC(=O)NC(c1ccccc1)c1ccc2cccnc2c1O (stereo unspecified)	mHTT-CaM PPI inh 100
O=C(c1cccc(Br)c1)N1N=C(C(F)(F)F)CC1(O)c1ccc(Cl)cc1 (stereo unspecified)	none
COc1ccc(-c2nc(Nc3c(Cl)cccc3Cl)sc2C)cc1	none
Cc1cc(C)c(S(=O)(=O)NCCC2CCN(C(=O)c3ccc(F)cc3)CC2)cc1C	mHTT-CaM PPI inh 55.5
CC(C)(C)C(=O)NC(Nc1cccc2cccnc12)C(Cl)(Cl)Cl (stereo unspecified)	none
O=C(C1CCN(c2ccncc2)CC1)N1CCN(c2cccc(C(F)(F)F)c2)CC1	none
O=[N+]([O-])c1ccc(OS(=O)(=O)c2ccc3ccccc3c2)c2ncccc12	mHTT-CaM PPI inh 100 (no result: Pf apPOL inh)
CSc1cc(-c2ccc(F)cc2)[nH]n1	none (no result: mHTT-CaM PPI inh)
COc1ccc2c3c(ccc2c1)-c1[nH]c2ccccc2c1CC3	none (no result: Pf apPOL inh)
Cc1cccc(Cn2cnc3c2c(=O)n(C2CC2)c(=O)n3-c2ccc(F)cc2)c1	none
O=C(COc1ccccc1)NCCS(=O)(=O)N1CCN(c2cccc(Cl)c2)CC1	none
COc1cc(C(=O)Nc2ccccc2C(=O)NCCc2ccccn2)cc(OC)c1OC	none (no result: mHTT-CaM PPI inh)
O=C1C(=Cc2cc(Cl)cc3c2OCOC3)Oc2c1ccc(O)c2CN1CCCCC1	none
O=C(Nc1c(C(=O)O)oc2ccc(Cl)cc12)c1ccc(C(F)(F)F)cc1	Pf apPOL inh 85.3
Cc1ccc(C)c(N2CCN(C(=O)CCCN3C(=O)CCn4nc(C)cc43)CC2)c1	none
Cc1nc(C)c(Cc2ccc(Cl)cc2)c(N2CCN(C(=O)C3CCC3)CC2)n1	mHTT-CaM PPI inh 93
O=C(Nc1ccc(F)c(Cl)c1)c1cc([N+](=O)[O-])nn1Cc1ccccc1	mHTT-CaM PPI inh 92.0
OCCCn1c(-c2ccccc2)csc1=Nc1cccc(Cl)c1	mHTT-CaM PPI inh 92.0
Cc1ccc(NC(=O)CN2CCc3ccccc3C2C(=O)N2CCC(C)CC2)cc1C (stereo unspecified)	none
CCOc1ccccc1N1CCN(C(=O)C2CCC2)C(C)C1=O (stereo unspecified)	none

Source: PubChem
